A selection: hits, their analogues and other compounds. The true share with any hit is near 2.1%.
HIF act = HIF pathway transcriptional activation | U2OS HRE-luciferase reporter, luminescence; normalized: DMSO 0%, desferrioxamine 100% | activation, % at 7.5 µM (by protocol) | hit rate 0.32% among 300,000 | AID 1910;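 active = mean activation of at least 10% of the iron chelator positive control signal, with at least half of replicates also reaching 10%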
aSyn 5UTR inh = 5' untranslated region of α-synuclein, MLPCN primary screen | inhibition, % (tested at 7.5 µM) | alpha-synuclein 5'UTR reporter, inhibitor activity | hit rate 0.82% among 300,000; in the data active = inhibition above about 60%;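 note: H4 neuroglioblastoma cells stably carrying SNCA 5'UTR luciferase fusion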
KLF5 inh = suppresses KLF5 promoter-driven expression | DLD-1 KLF5 promoter-luciferase reporter, luminescence | inhibition, % at 5 µM | hit rate 0.23% among 290,000 | AID 1700;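 active = inhibition above a per-plate limit of that plate's mean compound inhibition plus 3 SD, cut at about 60% in these data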;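 note: higher means less KLF5 promoter-driven luciferase light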
Platelet DG rel = platelet dense granule release activity | inhibition, %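 (compounds screened at 7.5 µM in platelet-rich plasma)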 | human platelet-rich plasma, SFLLRN dense granule ATP release, luminescence | hit rate 0.22% among 300,000;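 active = mean replicate score, as percent of positive control, at or above 50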
Wee1 stabilizer = blocks degradation of human Wee1 kinase; P30291; HeLa Luc-Wee1K328M stability, luciferase luminescence; 100% = proteasome inhibitor MG132 effect; reporter increase, % at 5 µM; hit rate 1.2% among 220,000; AID 1321;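 active = activation above the mean of all tested compounds plus 3 SD, set per screening run, cut at about 8.8% in these data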;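 note: cells exposed to compound for 20 h before luminescence read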
Target sequence (P30291 whole entry K328M): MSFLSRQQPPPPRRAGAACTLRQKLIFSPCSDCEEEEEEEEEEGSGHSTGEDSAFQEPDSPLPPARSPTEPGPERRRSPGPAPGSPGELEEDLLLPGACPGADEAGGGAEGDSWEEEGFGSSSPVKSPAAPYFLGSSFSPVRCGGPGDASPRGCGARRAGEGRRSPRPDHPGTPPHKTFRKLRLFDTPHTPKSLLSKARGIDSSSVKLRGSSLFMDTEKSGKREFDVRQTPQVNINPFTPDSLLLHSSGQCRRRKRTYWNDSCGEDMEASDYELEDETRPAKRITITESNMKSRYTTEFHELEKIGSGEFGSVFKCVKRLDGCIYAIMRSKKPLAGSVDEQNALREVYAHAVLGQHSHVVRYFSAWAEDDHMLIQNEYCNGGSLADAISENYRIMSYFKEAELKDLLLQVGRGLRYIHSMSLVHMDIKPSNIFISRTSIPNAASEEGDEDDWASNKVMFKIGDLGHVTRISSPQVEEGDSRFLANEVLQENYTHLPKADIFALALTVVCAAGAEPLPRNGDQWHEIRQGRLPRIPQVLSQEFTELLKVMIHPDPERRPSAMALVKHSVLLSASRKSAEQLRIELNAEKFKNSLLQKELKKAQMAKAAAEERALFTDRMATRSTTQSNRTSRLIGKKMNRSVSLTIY
Wee1 degr conf = human Wee1 degradation inhibition, confirmation | shares compounds with Wee1 stabilizer | HeLa Luc-Wee1K328M degradation, luminescence; vehicle 0%, proteasome-blocked wells 100% | activation, % at 5 µM | hit rate 4% among 1,100; in the data active = activation above about 8.9%
A number is an active result.

Results for Cc1cc(/C=N/NC(=O)COc2cccc3cccnc23)c(C)n1-c1ccc(O)cc1 ?
HIF act: inactive; aSyn 5UTR inh: inactive; KLF5 inh: inactive; Platelet DG rel: inactive; Wee1 stabilizer: 14; Wee1 degr conf: inactive

Results for Cc1ccc2nc(NC(=O)COC(=O)c3ccco3)sc2c1 ?
HIF act: inactive; aSyn 5UTR inh: inactive; KLF5 inh: inactive; Platelet DG rel: inactive; Wee1 stabilizer: 11; Wee1 degr conf: inactive

Results for CCOC(=O)c1c(C)[nH]c(C(=O)N/N=C\c2ccccc2O)c1C ?
HIF act: 57; aSyn 5UTR inh: 87; KLF5 inh: inactive; Platelet DG rel: inactive; Wee1 stabilizer: 12; Wee1 degr conf: inactive

What do the screens show for `CCc1ccccc1NC(=S)N1CCCCCC1`?
KLF5 inh: inactive

How did Cn1c(=O)c2c(ncn2CCCc2ccccc2)n(C)c1=O do in these assays?
HIF act: inactive; aSyn 5UTR inh: inactive; KLF5 inh: inactive; Platelet DG rel: inactive; Wee1 stabilizer: 12; Wee1 degr conf: inactive

What do the screens show for `S=C(Nc1cccc(Cl)c1)N1CCN(Cc2ccccc2)CC1`?
HIF act: inactive; aSyn 5UTR inh: inactive; KLF5 inh: inactive; Platelet DG rel: inactive; Wee1 stabilizer: 11; Wee1 degr conf: inactive

What do the screens show for `O=C(/C=C/c1ccncc1)c1ccc2c(c1)OCCO2`?
HIF act: inactive; aSyn 5UTR inh: inactive; KLF5 inh: inactive; Platelet DG rel: inactive; Wee1 stabilizer: inactive

How did CC(C)CCNC(=O)C(=O)NCCC1=CCCCC1 do in these assays?
HIF act: inactive; aSyn 5UTR inh: inactive; KLF5 inh: inactive; Platelet DG rel: inactive; Wee1 stabilizer: inactive

How did COc1ccc(C(=O)Nc2ccc(N3CCCC3)cc2)cc1Br do in these assays?
HIF act: inactive; aSyn 5UTR inh: inactive; KLF5 inh: inactive; Platelet DG rel: inactive

How did CC(=O)NC1=NN(C(C)=O)C(c2ccc(C(C)C)cc2)S1 (centres undefined) do in these assays?
HIF act: inactive; aSyn 5UTR inh: inactive; KLF5 inh: inactive; Platelet DG rel: inactive; Wee1 stabilizer: 24; Wee1 degr conf: inactive

Results for Cn1c2c(c(=O)c3ccccc31)CCC(C)(C)O2 ?
HIF act: inactive; aSyn 5UTR inh: inactive; KLF5 inh: inactive; Platelet DG rel: inactive; Wee1 stabilizer: 11; Wee1 degr conf: inactive

What do the screens show for `Cc1nc(-c2ccc3c(c2)OCCCO3)cs1`?
HIF act: inactive; aSyn 5UTR inh: inactive; KLF5 inh: inactive; Platelet DG rel: inactive; Wee1 stabilizer: inactive

Results for O=C(NCc1ccc(F)cc1)c1ccccc1OCc1ccccc1 ?
HIF act: inactive; aSyn 5UTR inh: inactive; KLF5 inh: inactive; Platelet DG rel: inactive; Wee1 stabilizer: 20; Wee1 degr conf: inactive

How did Cc1cc(C)cc(-n2c(C)cc(/C=N\NC(=O)COc3cccc4cccnc34)c2C)c1 do in these assays?
HIF act: inactive; aSyn 5UTR inh: inactive; KLF5 inh: inactive; Platelet DG rel: inactive; Wee1 stabilizer: inactive

Results for O=C1CCc2cc(S(=O)(=O)Nc3ccccc3)cc3c2N1CCC3 ?
HIF act: inactive; aSyn 5UTR inh: inactive; Platelet DG rel: inactive

Results for Cc1ccc(NC(=S)N2CCN(S(=O)(=O)c3ccc(F)cc3)CC2)cc1 ?
HIF act: inactive; aSyn 5UTR inh: inactive; KLF5 inh: inactive; Platelet DG rel: inactive

How did S=C(NCCN1CCOCC1)Nc1cccc(Cl)c1 do in these assays?
HIF act: inactive; aSyn 5UTR inh: inactive; KLF5 inh: inactive; Platelet DG rel: inactive; Wee1 stabilizer: 15; Wee1 degr conf: inactive

How did CCOC(=O)N=Nc1c(O)n(CC(=O)OC)c2ccccc12 do in these assays?
HIF act: inactive; aSyn 5UTR inh: inactive; KLF5 inh: inactive; Platelet DG rel: inactive; Wee1 stabilizer: inactive

What do the screens show for `COc1ccccc1C(=O)Nc1ccnn1C1CCN(CCCC2CCCC2)CC1`?
HIF act: inactive; aSyn 5UTR inh: inactive; KLF5 inh: inactive; Platelet DG rel: inactive

Results for O=C(CCC(=O)Nc1nnc(C2CCCCC2)s1)NCC1CCCO1 (centres undefined) ?
HIF act: inactive; aSyn 5UTR inh: inactive; KLF5 inh: inactive; Platelet DG rel: inactive; Wee1 stabilizer: 16; Wee1 degr conf: inactive

What do the screens show for `O=C(CC(=O)c1cc(Cl)ccc1O)c1ccccc1`?
HIF act: inactive; aSyn 5UTR inh: inactive; KLF5 inh: inactive; Platelet DG rel: inactive; Wee1 stabilizer: inactive

Results for COc1ccc(OC)c(S(=O)(=O)N/N=C\c2cn(CC(N)=O)c3ccccc23)c1 ?
HIF act: inactive; aSyn 5UTR inh: inactive; KLF5 inh: inactive; Platelet DG rel: inactive

Screening data from PubChem BioAssay.
